# Laboratory results published in PubChem BioAssay (NCATS).
# Records with an inconclusive call do not appear. Active and inactive are the calls of the source. The call rests on the fitted dose curve; in most records, active means well fitted cell-killing curve with a large enough effect; inconclusive means small, poorly fitted or top-dose-only effect; inactive means flat fitted curve, though single readings scatter.
# Assay: qHTS of pediatric cancer cell lines to identify multiple opportunities for drug repurposing: Primary screen for BT-37 cells (AID 1347094);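 on activity change, negative = cytotoxic: plate controls were DMSO for no effect and bortezomib for full effect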
# Conditions: BT-37 viability, CellTiter-Glo luminescence, 48 h; series mostly up to 57.3 µM; activity change, negative = cytotoxic: at the top concentration
# Description: Drug repurposing or repositioning has been offered as a strategy for drug development in oncology programs. This approach has special potential for childhood cancers and other rare or orphan diseases, where the expected return on new drug development has been a disincentive to pharmaceuticals. […] In this project we exploit the poly-pharmacology of drugs to discover new indications via phenotypic screening of a panel of 19 well-characterized cell lines derived from solid tumors seen in children and adolescents. The goal is to identify approved drugs with previously unrecognized anticancer properties that has the potential to reveal new mechanisms and biological processes involved in carcinogenesis or drug resistance. We employed a titration-based paradigm (quantitative high-throughput screening or qHTS), where all compounds were tested at multiple concentrations for their effect on cell viability. Concentration-response curves (CRCs) were derived directly from the primary screen, and both potency and efficacy values were used to identify compounds with robust bioactivity profiles. We screened the NIH Chemical Genomics Center (NCGC) Pharmaceutical Collection (NPC) and Mechanism Interrogation Plate (MIPE) small molecule collections of approved and investigational compounds against these cell lines; and measured metabolically active cells after 48 hours of compound treatment as a proxy for cell viability. […] Assay Submitter: Nathalia J. Martinez, National Center for Advancing Translational Sciences, National Institutes of Health, Rockville, MD, USA; email: natalia.martinez@nih.gov Shen, M et al. Quantitative high-throughput phenotypic screening of pediatric cancer cell lines identifies multiple opportunities for drug repurposing. Oncotarget 2017 Dec 19;9(4):4758-4772. PMID 29435139.
# The cells were obtained from University of North Carolina (UNC), Pediatric Preclinical Testing Program (PPT), and Coriell Institute (CI). qHTS cell viability assay: Cells were assayed in growth media at a density of 500-1,000 cells/well. Five microliters of cells were dispensed into 1,536-well, white, solid-bottom, TC-treated plates (Greiner Bio One) using a multidrop dispenser and incubated at 37 degrees C, 5% CO2, under a humidified atmosphere for 5 hours. Twenty-three nanoliters of compounds and controls (neutral control DMSO or positive control bortezomib at final concentration of 2.3 µM) were subsequently transferred by Kalypsys pintool. For primary screens, the MIPE collection was tested at 11-point dilutions (final concentrations range from 0.78 nM to 46 µM) and the NPC collection at 8-point dilutions (final concentrations range from 0.59 nM to 46 µM). Compounds tested in follow-up screens were assayed at 11-point dilutions. Cells were incubated for 48 hours, followed by addition of 3 µL of CellTiter-Glo (Promega). After a 15 min incubation at room temperature, samples were analyzed for luminescence intensity using a ViewLux High-throughput CCD imager equipped with clear filters.
# Potency means the concentration at half of the fitted maximal effect.
Structure (SMILES),"activity change, negative = cytotoxic",Potency
NS(=O)(=O)c1ccc(Cl)c(S(N)(=O)=O)c1,-8.23% (inactive),–
COc1cc([C@H]2Oc3cc([C@H]4Oc5cc(O)cc(O)c5C(=O)[C@@H]4O)ccc3O[C@@H]2CO)ccc1O,-11.1% (inactive),–
CC(=O)Nc1ccc(CC(=O)O)cc1,1.74% (inactive),–
NS(=O)(=O)Cc1noc2ccccc12,3.64% (inactive),–
CCCCCCCCCCCCCCCCO,7.88% (inactive),–
O=C(Nc1ccc([N+](=O)[O-])cc1)Nc1ccc([N+](=O)[O-])cc1,-1.18% (inactive),–
CC(C)n1c(/C=C/[C@@H](O)C[C@@H](O)CC(=O)O)c(-c2ccc(F)cc2)c2ccccc21,–,15.5 µM (active)
CN1CCN(c2cc3c(cc2F)c(=O)c(C(=O)O)cn3-c2ccc(F)cc2)CC1,15.6% (inactive),–
O=[N+]([O-])c1cccc(S(=O)(=O)NCCNS(=O)(=O)c2cccc([N+](=O)[O-])c2)c1,-6.5% (inactive),–
C=C1c2cccc(O)c2C(O)=C2C(=O)[C@]3(O)C(O)=C(C(N)=O)C(=O)[C@@H](N(C)C)[C@@H]3[C@@H](O)[C@H]12,-2.26% (inactive),–
Cc1ccc2c(Br)cc(Br)c(O)c2n1,–,8.71 µM (active)
CC(=O)OCC1=C(C(=O)O)N2C(=O)[C@@H](NC(=O)CSc3ccncc3)[C@H]2SC1,15.6% (inactive),–
NC(=S)N/N=C/c1cccnc1,21.1% (inactive),–
CC1(C)OC[C@@H]2O[C@@]3(C(=O)O)OC(C)(C)O[C@H]3[C@@H]2O1,19.9% (inactive),–
CCN(CC)CCNc1ccc(CO)c2sc3ccccc3c(=O)c12,–,17.4 µM (active)
O=C(NC1CCN(CCc2c[nH]c3ccccc23)CC1)c1ccccc1,-8.14% (inactive),–
NC(=O)c1ccccc1O,11% (inactive),–
O=C1C(O)=C(O)C(=O)C(O)=C1O,4.02% (inactive),–
CCCCCCCCNC(C)C(O)c1ccc(SC(C)C)cc1 (stereo not given),–,27.6 µM (active)
CC(C)NCC(O)c1ccc2ccccc2c1 (stereo not given),6.66% (inactive),–

Structure (SMILES),"activity change, negative = cytotoxic",Potency
Cc1cc2c(OCC(CNC(C)(C)C)OC(=O)c3ccccc3)cccc2[nH]1 (stereo not given),9.62% (inactive),–
CCCCCCCCCCCCCCCC(=O)O,0.501% (inactive),–
O=C(O)CCNC(=O)c1ccccc1,0.194% (inactive),–
Cn1c(=O)c2[nH]c(Br)nc2n(C)c1=O,5.47% (inactive),–
NS(=O)(=O)c1cc(C(=O)O)cc(N2CCCC2)c1Oc1ccccc1,4.31% (inactive),–
O=C(O)C1(C(=O)O)CCC1.[NH2-].[NH2-].[Pt+2],7.66% (inactive),–
CCCCC(CC)COC(=O)/C=C/c1ccc(OC)cc1 (stereo not given),3.7% (inactive),–
Cl/C(=C\n1cncn1)c1ccc(Cl)cc1Cl,3.75% (inactive),–
CO[C@]12C[C@@H](COC(=O)c3cncc(Br)c3)CN(C)[C@@H]1Cc1cn(C)c3cccc2c13,-7.23% (inactive),–
FC(F)(F)C(F)(F)C(F)(F)C(F)(F)C(F)(F)C(F)(F)C(F)(F)C(F)(F)Br,0.517% (inactive),–
CCOC(=O)[C@@](C)(N)Cc1ccc(O)c(O)c1,-8.08% (inactive),–
CCc1cc(Cl)c(OC)c(C(=O)NC[C@@H]2CCCN2CC)c1O,-5.03% (inactive),–
Nc1nc(-c2ccccc2)c(Br)c(=O)[nH]1,-2.82% (inactive),–
CCCCCCCCCCC[C@@H](C[C@@H]1OC(=O)[C@H]1CCCCCC)OC(=O)[C@H](CC(C)C)NC=O,21.4% (inactive),–
CC(=O)Oc1ccc(C)cc1,12% (inactive),–
O=C(O)CCc1nc2ccccc2[nH]1,4.84% (inactive),–
OC(C#CCN1CCCC1)(c1ccccc1)c1ccccc1,-4.72% (inactive),–
C=C[C@H]1CN2CC[C@H]1C[C@H]2[C@H](O)c1ccnc2ccc(OC)cc12,-5.02% (inactive),–
CCCCCCCCOc1ccc(C(=O)c2ccccc2)c(O)c1,5.37% (inactive),–
CCOC(=O)Nc1ccc2c(c1)N(C(=O)CCN1CCOCC1)c1ccccc1S2,-15.1% (inactive),–
